Data as given in PubChem BioAssay AID687022 (Broad Institute, 2013).
In all, about 1,000 compounds went through this assay and about 360 (36%) were called active.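 How the source made its calls: active means Fitted curve of melting temperature shift crosses the 1.0 threshold at or below the sample's highest valid tested concentration; inconclusive means Flat fit with activity 30 to 70, or invalid fit; inactive means Opposite direction, flat within 30, or no crossing.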 The list is a sample of the results.

target: Fibroblast growth factor 22 (Homo sapiens) (UniProt Q9HCT0); assay: binders of human FGF22 protein, dose response, FGF22 synaptogenesis inhibitor project, biophysical, thermal shift, cherry-pick (AID 687022); conditions: recombinant FGF22 thermal shift, SYPRO orange melting; series mostly up to 38 µM; further: reference of the scale not given here
Sequence (Q9HCT0 whole entry, looked up): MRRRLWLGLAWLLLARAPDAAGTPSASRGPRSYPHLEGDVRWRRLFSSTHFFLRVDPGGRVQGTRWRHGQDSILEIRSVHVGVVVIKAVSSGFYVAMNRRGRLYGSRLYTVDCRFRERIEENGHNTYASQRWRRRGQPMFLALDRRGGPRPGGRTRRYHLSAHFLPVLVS

Row | Compound | Tm shift activity
1 | CC(C)(CNS(=O)(=O)c1ccc2c(c1)OCCO2)N1CCOCC1 | inactive
2 | Cn1c(=O)[nH]c(=O)c2c1nc(SCC(O)CO)n2CCCc1ccccc1 (centres undefined) | inactive
3 | Cc1[nH]c2ccccc2c1C(=O)C(=O)NCCOc1ccccc1 | inactive
4 | O=[N+]([O-])c1ccc(/C=N/Nc2ccc3ccccc3c2)o1 | inactive
5 | CCOC(=O)[C@@H]1[C@H]2COc3cc(OC)ccc3[C@H]2N2C(=O)N(c3ccc(C)cc3)C(=O)[C@]12C | inactive
6 | C[C@H](CO)N1C[C@H](C)[C@@H](CN(C)C(=O)Nc2cccc3ccccc23)Oc2c(NS(C)(=O)=O)cccc2C1=O | inactive
7 | C[C@H]1CN([C@@H](C)CO)C(=O)c2cc(NC(=O)c3ccncc3)ccc2O[C@@H]1CN(C)S(=O)(=O)c1cn(C)cn1 | inactive
8 | C[C@H]1CN([C@@H](C)CO)C(=O)c2cc(NS(=O)(=O)c3ccccc3)ccc2O[C@@H]1CN(C)Cc1ccc(C(=O)O)cc1 | inactive
9 | CCCCn1cnc2c(SCc3cccc(F)c3)nc(N)nc21 | inactive
10 | O=C(COc1ccccc1)NCC(=O)NC1CCCCC1 | inactive
11 | O=C(C[C@@H]1CC[C@@H](NC(=O)Nc2cc(F)ccc2F)[C@H](CO)O1)NCCCN1CCOCC1 | inactive
12 | CCOC(=O)Cn1c2ccccc2n2nc(CCC(=O)O)c(=O)nc12 | inactive
13 | COCC(=O)N1C[C@@H]2[C@H](c3ccccc31)[C@H](CO)N2C(=O)c1ccccc1F | inactive
14 | COc1ccccc1S(=O)(=O)N(C)C[C@@H]1Oc2cc(C#CCC(C)C)ccc2S(=O)(=O)N([C@@H](C)CO)C[C@H]1C | inactive
15 | O=C(C[C@H]1C[C@@H]2c3cc(NC(=O)NC4CCCC4)ccc3O[C@@H]2[C@H](CO)O1)NCc1ccc2c(c1)OCO2 | inactive
16 | CCCNC(=O)COCc1cc(-c2ccc3c(c2)OCO3)on1 | inactive
17 | O=C(COC(=O)CSc1ccc([N+](=O)[O-])cc1)NCCC1=CCCCC1 | inactive
18 | O=C(NCC[C@@H]1CC[C@H](NC(=O)C2CCOCC2)[C@H](CO)O1)Nc1ccc(Cl)cc1 | inactive
19 | Cc1c(/C=N\NC(=O)c2cccc(F)c2)cnn1C | inactive
20 | COc1ccc(/C=N/NC(=O)c2cccc([N+](=O)[O-])c2)cc1OC | inactive

Row | Compound | Tm shift activity
21 | O=C(N/N=C/c1c[nH]c2ccccc12)c1ccc2c(c1)OCCO2 | inactive
22 | Cc1nn(-c2ccccc2)c(Cl)c1/C=N/NC(=O)c1cccnc1 | inactive
23 | COc1ccc(NS(=O)(=O)c2cccc(C(=O)NN=Cc3ccc(OC)c(O)c3)c2)cc1 | inactive
24 | CC(=O)Nc1ccc(C(=O)N/N=C/c2cc(Br)cc(Br)c2O)cc1 | inactive
25 | CC1CC(CC(=O)NC(=S)Nc2ccccc2Cl)C(=O)O1 (centres undefined) | inactive
26 | CNC[C@H]1Oc2ccc(NC(=O)Cc3cn(C)c4ccccc34)cc2C(=O)N([C@H](C)CO)C[C@H]1C | inactive
27 | COc1ccc(S(=O)(=O)N(C)C[C@@H]2Oc3ccc(NC(=O)Nc4ccccc4)cc3CC(=O)N([C@H](C)CO)C[C@@H]2C)cc1 | inactive
28 | CC(=O)Oc1ccc(C(=O)Nc2ccccc2C(=O)N2CCCCC2)cc1 | inactive
29 | COc1ccccc1C(=O)NNC(=O)c1ccc(NC(=O)c2ccccc2)cc1 | inactive
30 | CCCN(C)C[C@H]1Oc2cc(C#Cc3cccnc3)ccc2S(=O)(=O)N([C@H](C)CO)C[C@@H]1C | inactive
31 | C[C@@H]1CN([C@@H](C)CO)C(=O)c2cccc(NC(=O)c3ccc(-c4nccs4)cc3)c2O[C@@H]1CN(C)C | inactive
32 | CN(C)CC(=O)Nc1ccc2c(c1)[C@@H]1C[C@H](CC(=O)N(C)C)O[C@@H](CO)[C@@H]1O2 | inactive
33 | O=C1COc2ccc(S(=O)(=O)N3CCCC3)cc2N1 | inactive
34 | C[C@H]1CN([C@@H](C)CO)C(=O)c2cc(NS(=O)(=O)c3cn(C)cn3)ccc2O[C@H]1CN(C)Cc1ccccc1 | inactive
35 | OC[C@H]1[C@@H](c2ccc(-c3cccnc3)cc2)[C@@H]2CN(Cc3ccccn3)CCCCN12 | inactive
36 | O=C(C[C@H]1CC[C@H]2[C@@H](COC[C@@H](O)CN2C(=O)C2CC2)O1)NCc1ccncc1 | inactive
37 | Cc1nn(C)cc1NC(=O)C[C@H]1CC[C@@H]2[C@@H](COc3ccc(NC(=O)NC(C)C)cc3C(=O)N2C)O1 | inactive
38 | COc1cccc(NC(=O)N[C@H]2C=C[C@@H](CC(=O)N3CCN(C)CC3)O[C@H]2CO)c1 | inactive
39 | O=C1C=CCCN1S(=O)(=O)/C=C/c1ccccc1 | inactive
40 | CCOc1ccc(C(=O)CCC(=O)Nc2ccc(C)cn2)cc1 | inactive

Row | Compound | Tm shift activity
41 | CCC(CC)CN1CCC(CN2C(=O)C(=O)NC[C@@H]2CC(C)C)CC1 | inactive
42 | O=C(C[C@H]1C[C@@H]2c3cc(NC(=O)NC4CCCC4)ccc3O[C@@H]2[C@H](CO)O1)NC1CCCC1 | inactive
43 | Nc1nccc(-c2ccc(-n3cccc3)cc2)n1 | inactive
44 | CO[C@H]1CN(C)C(=O)c2ccc(NS(=O)(=O)c3ccc(Cl)cc3)cc2OC[C@@H](C)N(C(=O)NC(C)C)C[C@H]1C | inactive
45 | COCCNC(=O)CCc1nnc2ccc(N3CCC(C)CC3)nn12 | inactive
46 | CC(C)(C)NC(=O)N1CCC(CO)(Cc2ccccc2Cl)CC1 | inactive
47 | CC(=O)N1[C@H](CO)[C@H](c2ccccc2)[C@H]1CN(C(=O)c1cccc(F)c1)C(C)C | inactive
48 | Cc1noc(C)c1S(=O)(=O)Nc1ccc2c(c1)CC(=O)N([C@@H](C)CO)C[C@@H](C)[C@@H](CN(C)Cc1ccc(Cl)c(Cl)c1)O2 | inactive
49 | CCCNC(=O)N1[C@@H]2CN(C(=O)c3ccccc3)c3ccccc3[C@@H]2[C@@H]1CO | inactive
50 | O=C(O)C1CSC(c2ccc3c(c2)OCO3)N1 (centres undefined) | inactive
51 | OC[C@@H]1[C@H](c2ccc(Br)cc2)[C@@H]2CN(Cc3cncnc3)CCCCN12 | inactive
52 | CO[C@H]1CN(C)C(=O)c2cc(NC(=O)CC(F)(F)F)ccc2OC[C@@H](C)N(C(C)=O)C[C@H]1C | inactive
53 | CNC[C@H]1Oc2ccc(NC(=O)Nc3ccc(OC)cc3)cc2C(=O)N([C@H](C)CO)C[C@@H]1C | inactive
54 | CNC[C@@H]1Oc2c(NS(=O)(=O)c3ccc(OC)cc3)cccc2C(=O)N([C@@H](C)CO)C[C@@H]1C | inactive
55 | COc1ccc(S(=O)(=O)N(C)C[C@@H]2Oc3c(NC(=O)c4cc(C)nn4C)cccc3C(=O)N([C@H](C)CO)C[C@H]2C)cc1 | inactive
56 | COc1ccc(S(=O)(=O)N/N=c2\oc3c(OC)cccc3cc2S(=O)(=O)c2ccc(C)cc2)cc1OC | inactive
57 | O=C(N[C@H]1CC[C@@H](CCNS(=O)(=O)c2ccc(F)cc2)O[C@H]1CO)C1CCCC1 | inactive
58 | CN1C(=O)c2cc(NC(=O)Cc3ccccc3)ccc2OC[C@@H]2O[C@H](CC(=O)O)CC[C@H]21 | inactive
59 | CO[C@@H]1CN(C)C(=O)c2cc(NC(=O)NC(C)C)ccc2OC[C@@H](C)N(C)C[C@@H]1C | inactive
